Screening data as filed in PubChem.
An excerpt weighted towards active compounds, which were near 1.9% of everything screened.
S1P3 antagonist: S1P3 (human) receptor antagonism | Q99500 | CHO S1P3 NFAT-BLA reporter, FRET fluorescence, antagonist mode | inhibition, % at 4.98 µM | 170,000 tested, 0.27% active;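 active = inhibition above the plate cutoff, the mean inhibition of test wells on that plate plus 3 SD, cut at about 28% in these data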;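 also: cells challenged with S1P at its EC80 of 0.8 µM; blue over green emission ratio from cleaved BLA substrate after 4 h stimulation; 0% = S1P-stimulated wells and 100% = unstimulated DMSO-only wells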
EP2 modulator: modulators of human EP2 prostaglandin E2 receptor; EP2-expressing cells, cAMP HTRF FRET, PGE2 co-stimulation; induction, % at 25 µM; 260,000 tested, 0.83% active; P43116;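 active = compounds whose cAMP rise, as percent of the full-agonist control response, exceeds 60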;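 also: rat C6 glioma line stably carrying human EP2 under a CMV promoter; the protocol text gives 20 µM as final concentration; 100% = response of wells given 1 µM PGE2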
S1P4 agonist: human S1P4 receptor agonism; O95977; S1P4-expressing cell line, agonist reporter assay; activation, % at 4.98 µM; 220,000 tested, 0.35% active; in the data active = activation above about 11%;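 also: 0% = DMSO vehicle and 100% = reference agonist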
S1P4 antagonist: blocks the human S1P4 receptor | O95977 | S1P4-expressing cells, antagonist mode, reporter read-out | inhibition, % at 4.98 µM | 220,000 tested, 0.26% active | AID 1510; in the data active = inhibition above about 29%;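 also: 0% = wells stimulated with agonist and 100% = vehicle wells without agonist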
EP2 antag: EP2 receptor (human) inhibition; C6 glioma cells expressing human EP2, cAMP TR-FRET; cells stimulated with saturating PGE2; 260,000 tested, 0.52% active; AID 1422; inhibition, % at 25 µM;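 active = percent inhibition above 40 after rounding to a whole number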;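 also: rat C6 glioma host cells with rolipram phosphodiesterase inhibitor present; the protocol text gives 20 µM as final concentration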
S1P4 ag conf: confirmation of human S1P4 receptor agonists; shares compounds with S1P4 agonist; S1P4 agonist cell-based reporter assay; activation, % at 4.98 µM; 740 tested, 7% active; AID 1523; in the data active = activation above about 12%;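 also: 0% = vehicle and 100% = full reference agonist response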
S1P1 agonist: activates human S1P1, counter-screen for S1P4 agonists; 740 tested, 4% active; activation, % at 4.98 µM; S1P1 agonist cell-based assay, activation; shares compounds with S1P4 agonist; in the data active = activation above about 21%;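 also: 0% = vehicle wells and 100% = reference agonist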
Target sequence (P21453 whole entry, looked up): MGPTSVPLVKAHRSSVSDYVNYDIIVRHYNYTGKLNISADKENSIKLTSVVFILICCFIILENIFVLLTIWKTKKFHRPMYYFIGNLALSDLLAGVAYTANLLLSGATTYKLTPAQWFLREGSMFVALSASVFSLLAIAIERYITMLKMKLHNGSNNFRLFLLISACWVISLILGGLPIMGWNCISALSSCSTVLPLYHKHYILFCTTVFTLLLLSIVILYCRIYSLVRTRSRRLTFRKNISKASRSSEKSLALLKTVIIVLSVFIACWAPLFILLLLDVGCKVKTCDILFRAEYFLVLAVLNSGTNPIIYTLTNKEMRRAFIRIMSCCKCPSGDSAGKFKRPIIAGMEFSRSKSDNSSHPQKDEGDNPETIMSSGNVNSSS
Numbers without * were called inactive.

What do the screens show for `O=C(N/N=C/c1ccc([N+](=O)[O-])cc1)c1cc2ccccc2o1`?
S1P3 antagonist: -8; EP2 modulator: -3; S1P4 agonist: 1; S1P4 antagonist: -25; EP2 antag: 8

Results for O=C(NCc1ccccc1)C(c1ccc(F)cc1)N(Cc1ccco1)C(=O)c1ccccn1 (centres undefined) ?
EP2 modulator: -2; S1P4 agonist: 40*; S1P4 antagonist: -4; EP2 antag: 12; S1P4 ag conf: -3; S1P1 agonist: -3

How did Cc1onc(C(=O)N2CCOCC2)c1[N+](=O)[O-] do in these assays?
S1P3 antagonist: -4; EP2 modulator: -2; S1P4 agonist: 19*; S1P4 antagonist: 4; EP2 antag: 5; S1P4 ag conf: -3; S1P1 agonist: 3

What do the screens show for `Cc1nn(-c2ccccc2)c(Cl)c1/C=N/NC(=O)c1ccco1`?
EP2 modulator: 31; S1P4 agonist: -1; S1P4 antagonist: 0; EP2 antag: 7

Results for COc1ccc(/C=C/C(=O)Nc2nonc2NC(C)=O)cc1 ?
S1P3 antagonist: -12; EP2 modulator: -3; S1P4 agonist: 38*; S1P4 antagonist: -4; EP2 antag: 1; S1P4 ag conf: -1; S1P1 agonist: 3

What do the screens show for `CCOc1ccc(OCC)c(NC(=O)CN2CCN(c3cccc(C)c3)C(C)C2)c1` (centres undefined)?
EP2 modulator: 58; S1P4 agonist: 3; S1P4 antagonist: 3

How did COc1ccc(OCCSc2nc(-c3ccccc3)cc(=O)[nH]2)cc1 do in these assays?
S1P3 antagonist: -12; EP2 modulator: 24; S1P4 agonist: 31*; S1P4 antagonist: -4; EP2 antag: 3; S1P4 ag conf: -2; S1P1 agonist: -2

What do the screens show for `O=[N+]([O-])c1ccc(-n2nnnc2-c2ccccc2)cc1`?
S1P3 antagonist: 5; EP2 modulator: -6; S1P4 agonist: 0; S1P4 antagonist: 0; EP2 antag: 3

Results for COc1ccc(C2CC(c3ccc4ccccc4c3)=NN2C(=O)CNC2CCCCC2)cc1 (centres undefined) ?
S1P3 antagonist: -11; EP2 modulator: -34; S1P4 agonist: -1; S1P4 antagonist: 5; EP2 antag: 9

What do the screens show for `Cc1cc2cc(C(c3nnnn3C3CCCC3)N3CCc4ccccc43)c(=O)[nH]c2cc1C` (centres undefined)?
EP2 modulator: 5; EP2 antag: 11

What do the screens show for `N#Cc1c(N)nc2c(c1-c1ccncc1)CCCCC2`?
S1P3 antagonist: -6; EP2 modulator: -11; S1P4 agonist: 135*; S1P4 antagonist: -14; EP2 antag: 4; S1P4 ag conf: -1; S1P1 agonist: 5

How did COc1cccc(C(=O)N2CCN(C(=O)COc3ccccc3)CC2)c1OC do in these assays?
EP2 modulator: -34; EP2 antag: 4

What do the screens show for `Cc1ccc(CNC(=O)CN(C(=O)C2(C)CC(=O)N=C3C=CC=CN32)C2CCCC2)cc1` (centres undefined)?
EP2 modulator: 28; EP2 antag: 14

How did O=C(CSc1nc2ncc(Br)cc2[nH]1)Nc1ccc2c(c1)OCO2 do in these assays?
S1P3 antagonist: -15; EP2 modulator: -7; S1P4 agonist: 29*; S1P4 antagonist: -1; EP2 antag: 15; S1P4 ag conf: -1; S1P1 agonist: 0

Results for O=C(NC1CCCCC1)C1CCCN1C(=O)Nc1ccc(F)cc1 (centres undefined) ?
EP2 modulator: -2; EP2 antag: 7

Results for CCOC(=O)c1cc2ccc(OC(=O)c3ccco3)cc2oc1=O ?
S1P3 antagonist: -144; EP2 modulator: 2; S1P4 agonist: 149*; S1P4 antagonist: -156; EP2 antag: 8; S1P4 ag conf: 84*; S1P1 agonist: 96*

Results for Nc1ccc(Sc2cc(Cl)nc(N)n2)cc1 ?
EP2 modulator: -49; S1P4 agonist: -1; S1P4 antagonist: 0; EP2 antag: 12
